The sample as a whole holds a higher share of hits than the screen did.
FECH block: inhibitors of human ferrochelatase, primary screen, biochemical, purified FECH, Ni-mesoporphyrin absorbance; Ferrochelatase, mitochondrial (Homo sapiens), P22830; Ni-mesoporphyrin absorbance 550 nm; calls only at 10 µM (by protocol); hit rate 3.3% among 20,000;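 active means enzyme reaction rate more than 3 SD below the solvent-only control wells on the same plate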;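 further: lower slope than DMSO wells means FECH inhibition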
Target sequence (P22830 whole entry, looked up): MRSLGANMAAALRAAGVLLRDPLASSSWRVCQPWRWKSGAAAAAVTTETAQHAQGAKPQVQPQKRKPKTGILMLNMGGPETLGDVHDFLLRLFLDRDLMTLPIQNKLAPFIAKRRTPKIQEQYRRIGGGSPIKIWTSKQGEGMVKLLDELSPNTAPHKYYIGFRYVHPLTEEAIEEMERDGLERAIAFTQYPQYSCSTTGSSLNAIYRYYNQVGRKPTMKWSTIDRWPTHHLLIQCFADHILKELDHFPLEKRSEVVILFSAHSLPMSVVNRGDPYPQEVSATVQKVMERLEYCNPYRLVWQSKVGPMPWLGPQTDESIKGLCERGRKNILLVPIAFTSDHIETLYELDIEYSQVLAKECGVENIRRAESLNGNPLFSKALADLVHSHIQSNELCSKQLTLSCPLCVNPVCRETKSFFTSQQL
* hit, by the source's call; i = inactive; + = active, no number.

SMILES	FECH block
COc1ccc(CN(Cc2ccsc2)Cc2ccco2)c(Cl)c1O	i
Cc1ccsc1CCNC(=O)C1CCCN1c1nnc(N2CCCC2=O)s1 (stereo not drawn)	i
COc1ccc(S(=O)(=O)N2CCC(n3c(C)nc4cccnc43)CC2)cc1	i
O=C(CN1CCCN(Cc2cccc(Cl)c2)S1(=O)=O)Nc1ccc2c(c1)OCO2	i
CCc1nc2nc(C)[nH]n2c(=O)c1NC(=O)Nc1cccc(Cl)c1	i
COc1ccc(CNS(=O)(=O)c2cc(N3C(=O)CCS3(=O)=O)ccc2OC)cc1	i
CCOC(=O)c1cc2n(n1)CC(C)(C(=O)NCCC(C)C)N(c1cc(OC)cc(OC)c1)C2=O (stereo not drawn)	i
COC(=O)c1cc(CN2CCCN(c3ccc(F)cc3)CC2)cs1	i
NS(=O)(=O)c1ccc(CCNC(=O)c2ccc(N3CCCS3(=O)=O)cc2)cc1	i
COc1ccc(NC(=O)CN2CCN(Cc3ccccc3C)S2(=O)=O)cc1Cl	i
Cc1ccc(NC(=O)NCCn2c(-c3ccncc3)nc3cccnc32)c(C)c1	+
CCCc1c(C)nc2ncnn2c1Sc1ccccc1NC(=O)c1cccc(Cl)c1	i
Cc1ccc(NC(=O)CN2CCN(Cc3ccc(F)cc3Cl)S2(=O)=O)c(Cl)c1	i
O=C(CCC(=O)N1CCc2cc(S(=O)(=O)N3CCCC3)ccc21)N1CCCCCC1	i
CCOc1ccc(Nc2nc(N(CC)CCO)nc3c2cnn3-c2ccccc2)cc1	i
Cc1ccccc1-c1nc2nc(CN3CCOCC3)cc(=O)n2[nH]1	i
CCOc1ccc(NC(=O)CN2CCCN(Cc3cccc(F)c3)S2(=O)=O)cc1	i
CCN1C(SCC(=O)Nc2c(C)cc(C)cc2C)=NS(=O)(=O)c2ccccc21	+
CC(NS(C)(=O)=O)C(=O)N(C)Cc1ccsc1 (stereo not drawn)	i
Cc1cc(C)cc(-n2c(CN3CCN(S(=O)(=O)c4ccc(C)cc4C)CC3)nc3cccnc32)c1	i
CCCc1c(C)nc2ncnn2c1Sc1ccccc1NC(=O)c1ccc(C)cc1	i
Cc1cccc(C)c1NCc1cc(=O)n2[nH]c(-c3ccc(C(C)(C)C)cc3)nc2n1	+
CCCc1ccc(S(=O)(=O)N2CCC(n3c(C(F)(F)F)nc4cccnc43)CC2)cc1	i
O=C(c1cnc(-c2cccnc2)nc1)N1CCCC(Oc2ccc(F)cc2)C1 (stereo not drawn)	i
COc1ccccc1CN1C(=O)O[C@@H]2CN(C(=O)C(=O)c3ccco3)C[C@@H]21	i
SMILES	FECH block
Cc1ccc(C)c(N(C)C(=O)Cn2c(=O)c3cnc(-c4ccccc4)nc3n(C)c2=O)c1	i
CN1CC(=O)N(CC(=O)Nc2ccc(F)c(F)c2)c2ccccc2C1=O	i
CCOc1ccc(-c2cc(C(=O)NCc3ccc(S(N)(=O)=O)cc3)no2)cc1	+
CCCN(CCC)c1ncc(NS(=O)(=O)c2cc(C)cc(C)c2)cc1C(=O)O	+
CC(=O)NCCc1cn(-c2ccc(-c3ncc(C)cn3)cc2)cn1	i
O=C(NC1CCCC1)N1CCC(n2cnc3cccnc32)CC1	+
Cc1cc(C(=O)N(C)C/C=C/c2ccccc2)cc(S(N)(=O)=O)c1C	i
CCc1cc(N2CCN(Cc3ccc4c(C)cc(=O)oc4c3)CC2)ncn1	i
CCN1C(SCC(=O)Nc2cccc(Br)c2)=NS(=O)(=O)c2ccccc21	+
Cc1ccn2c(=O)cc(COc3cccc(NC(=O)c4ccco4)c3)nc2c1	+
CN(CC1Cc2ccccc2O1)C(=O)Nc1nc(-c2ccccc2)ns1 (stereo not drawn)	i
Cc1ccc(C2=CC(c3ccc(Cl)cc3)n3nc(NC(=O)c4ccco4)nc3N2)cc1 (stereo not drawn)	+
C=C(C)COc1ccccc1C(=O)N1CCN(CC(=O)O)C(=O)C1C (stereo not drawn)	i
CC(C)C1CN(C(=O)C2=NNC(=O)CC2)CCCN1Cc1ccc(F)cc1 (stereo not drawn)	i
COc1ccc(-c2cc(CNC(=O)C3CC=CCC3)no2)cc1 (stereo not drawn)	i
CCc1ccc(NC(=O)Cn2c(=O)c3cnc(-c4ccccc4)nc3n(C)c2=O)cc1	i
CCN1CC(NC(=O)c2cccc(-n3nc(C)cc3C)c2)CC1=O (stereo not drawn)	i
COc1ccc(C(=O)N2CCc3c(c(C(=O)NCc4ccccc4)nn3C)C2)cc1	i
CC1(C)CC(NC(=O)c2nc[nH]c2C(=O)NCc2ccccn2)CC(C)(C)N1	i
COCCNC(=O)C1(C)Cn2c(cc3ccsc32)C(=O)N1Cc1ccccc1OC (stereo not drawn)	i
Cc1ccc(NCc2cc(=O)n3[nH]c(NCc4ccccc4)nc3n2)cc1Cl	i
O=S(=O)(c1ccc2c(c1)CCCC2)N1CCN(Cc2nc3cccnc3n2-c2ccccc2)CC1	i
CCOC(=O)Cn1c(=O)c2cnc(-c3ccc(OC)cc3)nc2n(CC)c1=O	i
COc1cccc(-c2c(Nc3ccccc3)oc3c2c(=O)n(C)c(=O)n3C)c1	i
Cc1ccc(NS(=O)(=O)c2cc(N3C(=O)CCS3(=O)=O)ccc2C)cc1	i
SMILES	FECH block
COc1ccc(CNS(=O)(=O)c2cc(N3C(=O)CCS3(=O)=O)ccc2C)cc1OC	+
O=C(NCc1ccccc1)c1nc[nH]c1C(=O)NCc1cccnc1	i
CCCc1cc(=O)n2[nH]c(CNc3ccccc3OC)nc2n1	+
CCc1ccccc1NCc1cc(=O)n2[nH]c(NCc3ccc(OC)cc3)nc2n1	i
Cc1ccc(NC(=O)CN2CCCN(Cc3ccccc3)S2(=O)=O)cc1	i
COCc1nc2cccnc2n1C1CCN(S(=O)(=O)c2ccccc2)CC1	i
Cc1c(Cl)cccc1NC(=O)N1CCC(n2cnc3cccnc32)CC1	i
CCc1ccccc1NC(=O)NCCn1c(-c2ccncc2)nc2cccnc21	i
CCCC(=O)N(Cc1nc2nc(C)cc(C)n2n1)c1ccccc1	+
Cn1c(=O)c(C(=O)NCc2ccc(F)cc2)nc2ccccc21	i
CCCc1c(C)nc2ncnn2c1Sc1ccc(NC(=O)c2cccs2)cc1	i
COc1cc(NC(=O)CN2CCN(Cc3ccc(F)cc3)S2(=O)=O)cc(OC)c1	i
CN(Cc1nncn1C)C(=O)[C@H]1C[C@@H](C(=O)O)N(C)[C@H]1c1cccc(Cl)c1	i
COc1ccc(NCc2cc(=O)n3[nH]c(NCc4ccccc4Cl)nc3n2)cc1	i
Cc1cccc(CN2CCCN(CC(=O)NC3CCCC3)S2(=O)=O)c1	i
COc1ccc(OCc2nc(-c3ccc4c(c3)Sc3ccccc3C(=O)N4C)no2)cc1	i
COCCNC(=O)C1(C)Cn2c(cc3ccsc32)C(=O)N1Cc1ccccc1 (stereo not drawn)	i
COc1ccc(NCc2nc3nc(C)c(Cc4ccc(Cl)cc4)c(=O)n3[nH]2)cc1	+
CC(c1cccc(-c2cccc3c(N)ccnc23)c1)N(C)C (stereo not drawn)	+
Cc1cccc(NCc2cc(=O)n3[nH]c(NCc4ccc(F)cc4)nc3n2)c1C	i
Cc1cc(Nc2ccc(OC(=O)c3cccnc3)cc2)n2nc(-c3cccnc3)nc2n1	i
O=C1CN(Cc2cccc(F)c2)S(=O)(=O)c2ccccc2N1Cc1cccc(C(F)(F)F)c1	i
CCCc1c(C)nc2ncnn2c1Sc1ccc(NS(=O)(=O)c2ccc(OC)cc2)cc1	i
O=c1c2c(nc3nc(CNc4ccc(Cl)cc4)[nH]n13)CCC2	+
COC(=O)c1c(NC(=O)CCc2ccccc2)sc2c1CCN(C(C)C)C2	i
SMILES	FECH block
COC(=O)CNC(=O)NCCn1c(-c2ccccc2)nc2cccnc21	+
CC(C)c1nnsc1CNC(=O)c1cnnn1-c1ccccc1	i
CCc1cccc(NC(=O)C2CCN(c3ccc(-c4cccs4)nn3)CC2)c1	i
Cc1ccc2c(c1)CCCN2C(=O)CN1[C@@H]2CC[C@H]1CC(O)C2 (stereo partly drawn)	i
COC(=O)c1cc2ccsc2n1CC(=O)Nc1c(C)cccc1C	i
O=C1NCC2(CCCN(C(=O)c3ccc(-n4cnnc4)cc3)CC2)O1 (stereo not drawn)	i

Source: PubChem
